Active and inactive are the calls of the source.
Each compound was assayed on XIP peptide (Xip251-270) binding (assay: XIP fragment 251-270 binding compounds – biochemical, small-molecule microarray, fluorescence 635/667 nm, 0.1 µg/mL protein, primary screen (AID 1182)). Conditions: fluorescent protein binding, 635 nm, higher = more signal, called active from +8 up or from −8 down.

Structure (SMILES) | composite z-score
COC(=O)CC=C[C@@H](C)[C@@H](C=NOC[C@H]1O[C@H](c2ccccc2)C=C[C@@H]1Oc1ccc(OC)cc1)NS(=O)(=O)c1ccc(C)cc1 | -0.0195 (inactive)
C[C@@H](ON=C1[C@H]2CCn3c(=O)n(-c4ccccc4)c(=O)n3[C@H]2[C@H](O)[C@@H]2O[C@H]12)c1cn([C@@H]2COC[C@H]2O)nn1 | -0.24 (inactive)
C#CCCCON=C1[C@H]2CCn3c(=O)n(-c4ccccc4)c(=O)n3[C@H]2[C@H](O)[C@@H]2O[C@H]12 | 0.245 (inactive)
CON=Cc1ccc(C(=O)N2[C@H](c3ccc(C)cc3)[C@@H](C)CC[C@H]2C(=O)OC)cc1 | -0.288 (inactive)
C=CC1=C[C@H](O)[C@@H]2O[C@@H]2C12OCCCO2 | -0.49 (inactive)
COC(=O)CC=C[C@H](C)[C@@H](OCc1cccc(Br)c1)[C@@H](C)[C@H](OC)C1CCCCC1 | 0.685 (inactive)
CC(C)CCN1CCc2nc(COc3ccccc3)c3c(c2C1)CO[C@@H](C)C3 | 0.0821 (inactive)
COC(=O)[C@@H]1CC[C@H](C)[C@@H](c2ccc(C)cc2)N1C(=O)c1ccc(C=NO[C@H](C)c2cn([C@@H]3COC[C@H]3O)nn2)cc1 | 0.604 (inactive)
CO[C@H]1COC(=O)CC=C[C@@H](C)[C@H](OC)COC(=O)CCC[C@@H]1C | -0.283 (inactive)
CCN1C(=O)[C@H]2[C@H]3[C@H](O)[C@H](O)CC(=O)[C@@H]3CC[C@H]2C1=O | 0.221 (inactive)

These compounds were tested on XIP peptide (Xip251-270) (assay: compounds binding XIP fragment 251-270 – biochemical, small-molecule microarray, fluorescence 635/667 nm, 0.5 µg/mL protein, primary screen (AID 1183)). Conditions: fluorescence 635 nm, higher = more signal.

Structure (SMILES) | composite z-score
CCOC(=O)[C@H](CC(C)C)NC(=O)CCC1CC(OC(=O)NCc2cccc3ccccc23)CC2(CCCC(COC(=O)NCCC(C)C)O2)O1 (stereo partly specified) | 0.434
CCOC(=O)[C@H](CC(C)C)NC(=O)CCC1CC(OC(=O)NCc2ccc3c(c2)OCO3)CC2(CCCC(COC(=O)NCc3cccc(C(F)(F)F)c3)O2)O1 (stereo partly specified) | 0.348
CO[C@H]1COC(=O)[C@@H](C)COC(=O)[C@@H](OCc2ccccc2)C=C[C@@H]1C | 0.204
Cc1ccc(S(=O)(=O)N[C@H]2COC(=O)CC=C[C@H](C)[C@@H](NS(=O)(=O)c3ccc(C)cc3)COC(=O)CC=C[C@@H]2C)cc1 | -0.019
CCOC(=O)[C@H](Cc1ccccc1)NC(=O)CCC1CC(OC(=O)NCCc2ccc(F)cc2)CC2(CCCC(COC(=O)NCCCN3CCCC3=O)O2)O1 (stereo partly specified) | 0.701
CCOC(=O)[C@H](CC(C)C)NC(=O)CCC1CC(OC(=O)NCCc2ccc(F)cc2)CC2(CCCC(COC(=O)NCCc3ccccc3OC)O2)O1 (stereo partly specified) | 0.578
C#CCCCON=C1C[C@@H](O)[C@@H](O)[C@@H]2[C@@H]3C(=O)N(c4ccc(F)cc4F)C(=O)[C@@H]3CC[C@@H]12 | 0.0996
CC(C)CON=C1C[C@@H](O)[C@@H](O)[C@@H]2[C@@H]3C(=O)N(c4cccc(Oc5ccccc5)c4)C(=O)[C@@H]3CC[C@@H]12 | 0.536
COc1ccc(O[C@H]2C=C[C@@H](c3ccccc3)O[C@@H]2COC(=O)CCC(C)=NO[C@@H]2O[C@H](COC(C)=O)[C@@H](OC(C)=O)[C@H](OC(C)=O)[C@H]2OC(C)=O)cc1 | 0.495
C[C@H](ON=C1[C@H]2CCn3c(=O)n(-c4ccccc4)c(=O)n3[C@H]2[C@H](O)[C@@H]2O[C@H]12)c1cn([C@H](CO)Cc2ccccc2)nn1 | 0.238
COCOc1ccc(Br)cc1C(=O)[C@@H]1O[C@H]1c1cccc(OC)c1 | 0.106
CCOC(=O)[C@H](Cc1ccccc1)NC(=O)CCC1CC(OC(=O)NCc2cccc3ccccc23)CC2(CCCC(COC(=O)NCCC(C)C)O2)O1 (stereo partly specified) | 0.027
COc1ccc(COC(=O)NN=C2C[C@@H](O)[C@@H](O)[C@@H]3[C@@H]4C(=O)N(c5cccc(Oc6ccccc6)c5)C(=O)[C@@H]4CC[C@@H]23)cc1 | -0.206
CCc1cc2c(nc1CC)CCN(CCC(C)=NO[C@H](C)c1cn([C@@H]3COC[C@H]3O)nn1)C2 | -0.0063
O=C1[C@H]2[C@H]3[C@H](O)[C@H](O)CC(=NOCc4ccccc4)[C@@H]3CC[C@H]2C(=O)N1Cc1ccc2c(c1)OCO2 | 0.2
O=C1CCCC(C2=CCCCC2=O)C1 (stereo unspecified) | 0.0997
O=C1[C@H]2[C@H]3[C@H](O)[C@H](O)CC(=NOC[C@@H](O)COCc4ccco4)[C@H]3CC[C@H]2C(=O)N1Cc1ccccc1 | 0.252
CCc1cc2c(nc1CC)CCN(CCC(C)=NOC[C@H]1O[C@H](c3ccccc3)C=C[C@@H]1Oc1ccc(OC)cc1)C2 | 0.431

Structure (SMILES) | composite z-score
CCOC(=O)[C@H](Cc1ccccc1)NC(=O)CCC1CC(OC(=O)NCCc2ccc(F)cc2)CC2(CCCC(COC(=O)NCCOC)O2)O1 (stereo partly specified) | 0.0681
CC(C)[C@@H](OCc1ccccc1)[C@H](C)C=NOC[C@@H](O)COCc1ccco1 | -0.273
CON=C[C@@H](NS(=O)(=O)c1ccc(C)cc1)[C@H](C)C=CCC(=O)OC | 0.332
COc1ccc(O[C@H]2C=C[C@@H](c3ccccc3)O[C@@H]2CON=C2[C@H]3CCn4c(=O)n(-c5ccccc5)c(=O)n4[C@H]3[C@H](O)[C@@H]3O[C@H]23)cc1 | 0.742
CO[C@@H]1COC(=O)[C@@H](C)NC(=O)CC=C[C@@H](C)[C@H](NS(=O)(=O)c2ccc(C)cc2)COC(=O)[C@H](C)NC(=O)CC=C[C@H]1C | 0.113
CO[C@H]1COC(=O)[C@@H](Cc2ccccc2)NC(=O)[C@@H](C)COC(=O)CCC[C@@H]1C | 0.171
COC(=O)[C@H]1[C@@H](O)[C@@]2(O)c3ccccc3O[C@@]2(c2ccccc2)[C@@H]1c1ccccc1 | -0.028
CC(C)CON=C1C[C@@H](O)[C@@H](O)[C@@H]2[C@@H]3C(=O)N(Cc4ccc5c(c4)OCO5)C(=O)[C@@H]3CC[C@H]12 | 0.202
COC(=O)CC=C[C@@H](C)[C@@H](C=NOC[C@H]1O[C@H](c2ccccc2)C=C[C@@H]1Oc1ccc(OC)cc1)NS(=O)(=O)c1ccc(C)cc1 | -0.827
C[C@@H](ON=C1[C@H]2CCn3c(=O)n(-c4ccccc4)c(=O)n3[C@H]2[C@H](O)[C@@H]2O[C@H]12)c1cn([C@@H]2COC[C@H]2O)nn1 | 0.324
C#CCCCON=C1[C@H]2CCn3c(=O)n(-c4ccccc4)c(=O)n3[C@H]2[C@H](O)[C@@H]2O[C@H]12 | 0.193
CON=Cc1ccc(C(=O)N2[C@H](c3ccc(C)cc3)[C@@H](C)CC[C@H]2C(=O)OC)cc1 | 0.488
C=CC1=C[C@H](O)[C@@H]2O[C@@H]2C12OCCCO2 | 0.343
COC(=O)CC=C[C@H](C)[C@@H](OCc1cccc(Br)c1)[C@@H](C)[C@H](OC)C1CCCCC1 | 0.768
CC(C)CCN1CCc2nc(COc3ccccc3)c3c(c2C1)CO[C@@H](C)C3 | 0.143
COC(=O)[C@@H]1CC[C@H](C)[C@@H](c2ccc(C)cc2)N1C(=O)c1ccc(C=NO[C@H](C)c2cn([C@@H]3COC[C@H]3O)nn2)cc1 | 0.78
CO[C@H]1COC(=O)CC=C[C@@H](C)[C@H](OC)COC(=O)CCC[C@@H]1C | -0.15
CCN1C(=O)[C@H]2[C@H]3[C@H](O)[C@H](O)CC(=O)[C@@H]3CC[C@H]2C1=O | 0.488

Reference: PubChem BioAssay
